# Assay results from PubChem BioAssay AID624291 (National Center for Advancing Translational Sciences (NCATS), 2012).
# Among all 350,000 compounds or so, about 220 (0.063%) were called active. About 4% were inconclusive and are not listed. What follows is part of a selection rich in actives, with near analogues and random picks from the rest. A number with no mark means an inactive call. The call rests on the fitted dose curve; in most records, active means well fitted activation curve with a large enough effect; inconclusive means small, poorly fitted or top-dose-only effect; inactive means no such curve, though single readings can be large or run the other way.
# Test: qHTS for Activators of Integrin-Mediated Alleviation for Muscular Dystrophy; further: nearly all actives have a fitted effect of over 60% in size;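 on activation: 100% = response of the positive control SU9516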
# Settings: alpha7betagal myoblasts, beta-gal FDG fluorescence, 48 h; series mostly up to 38.3 µM; activation: at the top concentration
# In short: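 Alpha7betagal+/- myoblasts (passage 13) were plated 16-24 hr, then exposed to compounds (1:260 dilution of DMSO stock) for 48 hours at 37C. After MPER lysis, β-galactosidase reporter activity was read as FDG fluorescence (ex 480/em 540) after 30 minutes.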
# Potency means the concentration at half of the fitted maximal effect.
SMILES,activation [%],Potency
COc1ccc(-c2ccc3[nH]c4c(c3c2)CCN2C[C@H]3[C@H](C)ON(C)[C@H]3C[C@@H]42)cc1,-35.2,–
Cn1c(CCN2CCN(c3ccccn3)CC2)nc2cc(NS(=O)(=O)c3ccc(F)cc3)ccc21,-19.2,–
CCOc1cc(/C=N/NC(=O)c2ccncc2)cc(Br)c1O,4.83,–
O=S1(=O)CCN(C2CCCCCCCCCCC2)CC1,5.58,–
CSc1ncccc1C(=O)N1CCCC(Nc2ccc(F)c(F)c2)C1 (stereo not drawn),5.37,–
C[C@@H]1CN([C@@H](C)CO)C(=O)CCCn2nncc2CO[C@H]1CN(C)C(=O)Nc1ccc(C(F)(F)F)cc1,-2.12,–
O=S(=O)(c1cccc(C(F)(F)F)c1)N1c2ccccc2-n2cccc2C1c1cccnc1 (stereo not drawn),-33.7,–
CC1(c2cccc(N)c2)OCCO1,4.71,–
C[C@@H]1CN([C@H](C)CO)S(=O)(=O)c2ccc(C#C[C@@H](C)O)cc2O[C@@H]1CN(C)Cc1ccc(-c2ccccc2)cc1,-7.19,–
Cc1ccc(-c2nc3ccc(Cl)cn3c2Cc2ccccc2)cc1,10.4,–
COc1ccc(-c2c(C#N)cnc(C)c2C)c(O)c1OC,4.61,–
CC1=C(C(=O)Nc2cccc(C(=O)NCC(C)c3ccccc3)c2)SCCO1 (stereo not drawn),1.28,–
Nc1cc(=O)c2[nH]cnc2[nH]1,9.52,–
O=C1c2ccccc2-c2ccccc2NC1O (stereo not drawn),-4.86,–
Cc1cc(C)c2c(=O)n3c(nc2c1)C(CC(C)C)NC(=O)c1cc2ccccc2cc1-3 (stereo not drawn),14.1,–
CC1(C)OC(=O)C2=C(CC(c3ccccc3)OC2CCc2ccccc2)O1 (stereo not drawn),-10.7,–
CCOC(=O)c1cc(-c2sc(NC(=O)c3ccccc3)nc2C)n(-c2ccc(Br)cc2)n1,9.91,–
COc1ncnc2c1ncn2CCCNCCN1CCOCC1,-5.29,–
O=C(Nc1cc(F)ccc1F)c1ccc2c(=O)n3c(nc2c1)CCC3,21.5,–
C[C@@H]1CN([C@H](C)CO)C(=O)c2cc(-c3ccc(F)cc3)cnc2O[C@H]1CN(C)C(=O)c1ccc(F)cc1,10.8,–

SMILES,activation [%],Potency
COCOCCn1cc(CN2CCS(=O)(=O)N(Cc3ccc(-c4ccccc4)cc3)C(CC(C)C)C2=O)nn1 (stereo not drawn),-33.9,–
Cc1ccc(CCNC(=O)CN2C(=O)CSc3ccc(S(=O)(=O)N4CCOCC4)cc32)cc1,-2.83,–
CCc1nnc(NC(=O)c2ccco2)s1,-11.4,–
COc1ccc(-c2ccc(CN3C(CC(C)C)C(=O)N(Cc4cn(CC5CCCCC5)nn4)CCS3(=O)=O)cc2)cc1 (stereo not drawn),-40.1,–
CCCCN(C(C)=O)c1ccc2c(c1)C1CC2CCN1Cc1ccccc1 (stereo not drawn),-16.5,–
CCN(CC)C(=O)C1=C(C)N(Cc2ccc(OC)cc2)C(=O)C(CC(=O)NCc2ccco2)C1 (stereo not drawn),12.9,–
CC(=O)Nc1ccc(NC(=O)[C@@H](NC(=O)c2cccc(C)c2)C(C)C)cc1,–,5.62 µM (active)
O=C(Nc1ccc(Cl)cn1)c1ccccc1-c1ccccc1,-8.37,–
Cc1nc(-c2ccc(F)cc2)c(CC(=O)Nc2cccc(S(=O)(=O)N3CCOCC3)c2)s1,-5.59,–
C[C@H]1CN([C@@H](C)CO)S(=O)(=O)c2ccc(-c3cccc(F)c3)cc2O[C@@H]1CN(C)C,-10.1,–
O=C(c1ncn2c1c(=O)[nH]c1ccccc12)N1CCc2ccccc2C1,5.05,–
C[C@H]1CN([C@@H](C)CO)C(=O)c2cc(C3=CCCCC3)cnc2O[C@@H]1CN(C)C(=O)Cc1ccccc1,9.58,–
Cc1ccc(S(=O)(=O)N(CCc2ccccc2)c2ccc3c(c2)C2CC3CCN2C(=O)OCc2ccccc2)cc1 (stereo not drawn),27.3,–
C[C@H]1CN([C@@H](C)CO)C(=O)CCCn2nncc2CO[C@@H]1CN(C)Cc1ccc(Oc2ccccc2)cc1,-10.8,–
O=C(c1ccc(CS(=O)Cc2ccccc2Cl)o1)N1CCN(c2ccccc2)CC1 (stereo not drawn),-8.87,–
COc1ccc(S(=O)(=O)N2CCN(CC(=O)N3CCNC3=O)CC2)cc1OC,18.1,–
C[C@@H]1CN([C@@H](C)CO)C(=O)CCCn2nncc2CO[C@H]1CN(C)Cc1ccc(C(F)(F)F)cc1,-6.93,–
Cc1ccc(S(=O)(=O)N2C[C@@H](C)[C@]3(C2)[C@H](O)[C@H](OC(=O)NCc2ccccc2)C[C@H]2C(=O)N(c4ccccc4)C(=O)[C@H]23)cc1,-13.2,–
O=C(c1ccc(N2CCCC2=O)cc1)N1CCN(c2ccc(C(F)(F)F)cc2[N+](=O)[O-])CC1,-30.8,–
O=C(CCc1ccc(O)cc1)NN=Cc1cc(Br)ccc1O,-56,–

SMILES,activation [%],Potency
O=C(Nc1ccc2c(c1)[C@@H]1C[C@@H](CC(=O)N3CCCCC3)O[C@@H](CO)[C@@H]1O2)NC1CCCCC1,-1.68,–
COc1ccc(Cn2c(=O)oc3ccccc32)cc1,20.9,–
C[C@@H]1CCCCO[C@H](CN(C)Cc2ccccc2)[C@@H](C)CN([C@H](C)CO)C(=O)c2cc(NS(=O)(=O)c3ccc(Cl)cc3)ccc2O1,0,–
O=C(C[C@H]1C[C@@H]2c3cc(NC(=O)C4CCC4)ccc3O[C@@H]2[C@H](CO)O1)NC1CCCCC1,-20.1,–
CCOC(=O)C(=Cc1ccccc1)C(=O)c1ccccc1,-44,–
NC1=CC(=O)C(=O)c2cccnc21,-63.6,–
O=C(NCCOc1ccccc1)N1[C@H]2CC[C@@H]1C=C(c1ccc(F)cc1OCc1ccccc1)C2,-42.9,–
CN1OC[C@@H]2CN[C@H](c3ccc(-c4ccccc4)cc3)C[C@@H]21,-9.06,–
N#Cc1ccc(OCC(=O)Nc2nc(-c3ccccn3)cs2)cc1,-39.2,–
CC1(C2CC2)NC(=O)N(CC(=O)N2CCN(c3ccccc3F)CC2)C1=O (stereo not drawn),15.2,–
COc1cccc(N2C(=O)CC(N3CCN(S(=O)(=O)c4ccccc4)CC3)C2=O)c1 (stereo not drawn),-6.38,–
CC1(C)CC(=O)C=C(c2ccccc2CO)C1=O,-11.1,–
COc1ccc(CC(NC(C)=O)C(=O)NC2CCN(C(=O)c3ccc(Cl)cc3)CC2)cc1 (stereo not drawn),-8.42,–
O=c1[nH]c2ccccc2n1C1CCN(CCOc2ccccc2)CC1,-61.8,–
CCC(Oc1ccccc1)C(=O)OCC(=O)Nc1c(C)nn(-c2ccccc2)c1C (stereo not drawn),-14.5,–
CC(OC(=O)c1cccc(S(=O)(=O)N2CCOCC2)c1)C(=O)NCC1CCCCC1 (stereo not drawn),-9.35,–
COc1ccc(NC(=O)N(C)C[C@H]2Oc3ncc(C#C[C@@H](C)O)cc3C(=O)N([C@H](C)CO)C[C@H]2C)cc1,0,–
CC(C)(C)NC(=O)C(=O)NN=C1CCCCCCC1,8.01,–
